Bioassay records deposited in PubChem BioAssay by Sanford-Burnham Center for Chemical Genomics.
Cardio protect: protects H9c2 cardiomyocytes from peroxide injury. H2O2 injury protection, ATPLite, 2 h. hit rate 0.63% among 360,000. protection from H2O2 cell death, % at 20 µM;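 active = compounds giving at least 50% protection of heart cells from peroxide-induced death in the single-dose screen, raw or plate-pattern-corrected value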;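 also: 0% = DMSO wells with peroxide and 100% = DMSO wells without peroxide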
PfG6PD inh: PfG6PD (Plasmodium falciparum) enzyme inhibition | PfGluPho enzyme, NADPH resazurin-diaphorase fluorescence | inhibition, % at 20 µM | hit rate 0.78% among 350,000;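 active = inhibition reaching at least a set limit at 20 µM in the primary screen, cut at about 59% in these data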;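 also: 0% = DMSO wells with substrate and 100% = DMSO wells lacking glucose-6-phosphate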
A3G deaminase: blocks human APOBEC3G single-stranded DNA deamination | hit rate 0.28% among 330,000 | inhibition, % at 20 µM | Q9HC16 | recombinant A3G, ssDNA deamination FAM/TAMRA fluorescence;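 active = inhibition of at least 40% at 20 µM, with no more than 30% in the related APOBEC3A deaminase screen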;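 also: plate controls were DMSO wells with A3G for no effect and wells lacking A3G enzyme for full effect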
Target sequence (Q9HC16 whole entry, looked up): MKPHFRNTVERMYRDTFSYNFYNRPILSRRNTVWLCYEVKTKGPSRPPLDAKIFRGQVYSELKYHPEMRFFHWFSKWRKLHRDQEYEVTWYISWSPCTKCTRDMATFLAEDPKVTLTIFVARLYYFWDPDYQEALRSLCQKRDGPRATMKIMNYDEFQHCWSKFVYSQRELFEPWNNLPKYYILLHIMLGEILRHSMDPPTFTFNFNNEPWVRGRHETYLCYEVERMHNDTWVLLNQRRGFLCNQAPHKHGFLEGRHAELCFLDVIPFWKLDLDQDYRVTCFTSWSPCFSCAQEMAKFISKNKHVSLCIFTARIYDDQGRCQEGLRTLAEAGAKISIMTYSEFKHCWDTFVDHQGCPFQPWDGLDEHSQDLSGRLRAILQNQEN
NadD inh: inhibitors of Staphylococcus aureus NadD | purified NadD enzyme, colorimetric absorbance read-out | inhibition, % at 20 µM | hit rate 0.78% among 360,000; in the data active = inhibition above about 26%
H9c2 TAG inh: reduces triacylglycerol accumulation in H9c2 cells | hit rate 0.66% among 230,000 | Nile Red lipid (TAG) fluorescence; cells loaded with 200 µM oleic acid | inhibition, % at 12.5 µM;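 active = pattern-corrected inhibition of lipid staining of at least 50% with the nuclear-stain viability signal not falling by more than 50%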;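 also: 0% = DMSO wells and 100% = triacsin C control wells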
A3A deaminase: inhibitors of human APOBEC3A DNA deaminase; P31941; recombinant A3A, FAM/TAMRA ssDNA deamination fluorescence; inhibition, % at 20 µM; hit rate 0.41% among 330,000; AID 493011;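 active = at least 40% inhibition at 20 µM here, with at most 30% in a related deaminase screen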;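 also: plate controls were A3A with DMSO for no effect and wells lacking A3A enzyme for full effect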
Target sequence (P31941 whole entry, looked up): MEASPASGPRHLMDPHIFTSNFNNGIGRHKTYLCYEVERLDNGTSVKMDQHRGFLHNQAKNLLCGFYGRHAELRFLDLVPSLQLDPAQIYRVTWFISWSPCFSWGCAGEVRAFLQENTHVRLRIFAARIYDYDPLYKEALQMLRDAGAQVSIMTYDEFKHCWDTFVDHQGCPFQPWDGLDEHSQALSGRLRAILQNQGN
PfG6PD confirm: PfG6PD inhibition, single-dose confirmed; shares compounds with PfG6PD inh; recombinant PfGluPho, NADPH-diaphorase-resazurin fluorescence; inhibition, % at 20 µM; hit rate 34% among 2,400; AID 504753;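 active = inhibition of at least 50% at 20 µM in any single replicate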;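 also: 0% = DMSO with substrate and 100% = DMSO lacking glucose-6-phosphate substrate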
Diaph ctr 10uM: inhibits diaphorase or oxidizes, flagging false PfG6PD hits; shares compounds with PfG6PD inh; diaphorase-coupled resazurin reduction, fluorescence, NADPH 10 uM; inhibition, % at 20 µM; hit rate 39% among 820; AID 504862;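 active = average inhibition reaching 50% or more with the compound at 20 µM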;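 also: resorufin red fluorescence formed as diaphorase reduces resazurin using NADPH; 0% = DMSO with enzyme and 100% = DMSO without enzyme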
Diaph ctr 30uM: counter-screen for P. falciparum G6PD inhibitors: diaphorase inhibitors, oxidizers; shares compounds with PfG6PD inh; Diaphorase/resazurin coupled assay, resorufin fluorescence, 30 uM NADPH; inhibition, % at 20 µM; hit rate 29% among 820;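 active = inhibition averaging 50% or more, tested at 20 µM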;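 also: 0% = DMSO with enzyme and 100% = DMSO wells lacking diaphorase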
Numbers without * were called inactive. Shown are actives, neighbours in structure and some others; about 2.9% of the full set was active somewhere.

How did NC(=O)/C=C/C(=O)Nc1ccc(Cl)cc1 do in these assays?
Cardio protect: -35; PfG6PD inh: -1; A3G deaminase: -12; NadD inh: -2; H9c2 TAG inh: 17; A3A deaminase: 0

How did CCN(CC)C(=O)c1cccc(-c2csc(C(C)(O)c3cccc(F)c3)n2)c1 (stereo unspecified) do in these assays?
Cardio protect: -9; NadD inh: -2; H9c2 TAG inh: -8

What do the screens show for `COC(=O)c1ccc(COc2cc(C)ccc2C)o1`?
Cardio protect: -6; PfG6PD inh: -3; A3G deaminase: -7; NadD inh: -12; A3A deaminase: 0

How did O=C(Cn1ccc(=O)[nH]c1=O)c1ccc([N+](=O)[O-])o1 do in these assays?
Cardio protect: 40; PfG6PD inh: 59*; NadD inh: -3; H9c2 TAG inh: 8; PfG6PD confirm: 33

How did CCOC(=O)CCC(=O)Nc1ccc(S(=O)(=O)Nc2cc(OC)nc(OC)n2)cc1 do in these assays?
Cardio protect: 2; PfG6PD inh: -13; A3G deaminase: -9; NadD inh: 8; A3A deaminase: -3

How did COC(=O)NC(=S)Nc1ccc(Oc2ccc(Cl)cc2Cl)c(Cl)c1 do in these assays?
Cardio protect: -20; PfG6PD inh: 82*; A3G deaminase: 5; NadD inh: 7; H9c2 TAG inh: 6; A3A deaminase: 3; PfG6PD confirm: 12

What do the screens show for `CCn1c(SCC(=O)Nc2ccccc2OC)nnc1-c1cnccn1`?
Cardio protect: 2; PfG6PD inh: 78*; A3G deaminase: -5; NadD inh: -8; A3A deaminase: -1; PfG6PD confirm: 53*; Diaph ctr 10uM: 43; Diaph ctr 30uM: 45

Results for Cc1cccc(NS(=O)(=O)c2ccc3c(c2)NC(=O)CO3)c1C ?
Cardio protect: -4; PfG6PD inh: 16; A3G deaminase: -2; NadD inh: -8; A3A deaminase: -4

What do the screens show for `O=C1/C(=N\S(=O)(=O)c2cccs2)C([n+]2ccccc2)=C([O-])c2ccccc21`?
Cardio protect: -15; PfG6PD inh: 65*; A3G deaminase: 1; NadD inh: 0; H9c2 TAG inh: 76*; A3A deaminase: 7; PfG6PD confirm: 29

Results for COCCNC(=O)CCC(=O)NNc1nc2ccccc2c2nc(-c3ccccc3)nn12 ?
Cardio protect: 10; PfG6PD inh: 29; A3G deaminase: -7; NadD inh: 3; H9c2 TAG inh: 12; A3A deaminase: -8

What do the screens show for `COC1C=CC(CNC(=O)c2cc3c(=O)n4cccc(C)c4nc3n2C)(OC)O1` (stereo unspecified)?
Cardio protect: 1; PfG6PD inh: 79*; A3G deaminase: -6; NadD inh: 12; A3A deaminase: 5; PfG6PD confirm: -7

How did CCCCNC(=O)C1(C)CCN1Cc1cccc2c(OC)cc(C(=O)OCC)cc12 (stereo unspecified) do in these assays?
Cardio protect: -10; NadD inh: -5; H9c2 TAG inh: 6

What do the screens show for `C[C@@H]1CCCCO[C@H](CN(C)C(=O)Nc2cccc3ccccc23)[C@@H](C)CN([C@H](C)CO)C(=O)c2cc(N(C)C)ccc2O1`?
Cardio protect: -7; PfG6PD inh: 63*; NadD inh: 1; H9c2 TAG inh: 5; PfG6PD confirm: 3

How did COc1cc(CNc2ccc3[nH]c(=O)[nH]c3c2)ccc1OCc1ccc(F)cc1 do in these assays?
Cardio protect: -6; PfG6PD inh: 66*; A3G deaminase: 0; NadD inh: 1; A3A deaminase: 3; PfG6PD confirm: 39

How did COc1ccc(-c2cc(C(F)(F)F)nc(S(=O)(=O)CCCC(=O)Nc3cccnc3Cl)n2)cc1OC do in these assays?
Cardio protect: -26; PfG6PD inh: 5; NadD inh: 1; H9c2 TAG inh: 107

What do the screens show for `Cc1ccc(/C=N/NC(=O)CSCc2ccc(Cl)cc2)cc1`?
Cardio protect: -20; PfG6PD inh: 59*; A3G deaminase: -4; NadD inh: 5; H9c2 TAG inh: -15; A3A deaminase: 0; PfG6PD confirm: 12

How did Cc1ccsc1/C=N/n1c(-c2cccnc2)n[nH]c1=S do in these assays?
Cardio protect: 2; PfG6PD inh: 28; A3G deaminase: 40; NadD inh: 13; H9c2 TAG inh: -2; A3A deaminase: -7

How did CC(C)Cc1nnc(NC(=O)c2cccc(S(=O)(=O)N3CCN(C)CC3)c2)s1 do in these assays?
Cardio protect: -2; PfG6PD inh: -12; A3G deaminase: -3; NadD inh: 0; H9c2 TAG inh: 1; A3A deaminase: 2

How did CC1(C)Cc2c(c(-c3ccco3)nc3sc4c(NCCCO)ncnc4c23)CO1 do in these assays?
Cardio protect: 24; PfG6PD inh: 60*; A3G deaminase: 3; NadD inh: -7; H9c2 TAG inh: 23; A3A deaminase: 2; PfG6PD confirm: 9

What do the screens show for `Cc1ccc(O)c(N=Nc2ccc(S(=O)(=O)N3CCOCC3)cc2)c1`?
Cardio protect: -5; PfG6PD inh: 2; A3G deaminase: -1; NadD inh: -9; H9c2 TAG inh: 15; A3A deaminase: 1

What do the screens show for `CC(=O)Nc1ccc(NC(=O)C(C)OC(=O)CNS(=O)(=O)c2cccc(Cl)c2)cc1` (stereo unspecified)?
Cardio protect: 6; PfG6PD inh: -15; A3G deaminase: -7; NadD inh: -4; H9c2 TAG inh: 1; A3A deaminase: 5

What do the screens show for `Cc1cccc(NC(=O)CN2C(=O)NC3(CCCCCCC3)C2=O)c1C`?
Cardio protect: -1; PfG6PD inh: -1; A3G deaminase: -7; NadD inh: 2; H9c2 TAG inh: -14; A3A deaminase: -3

What do the screens show for `COc1ccccc1N1CCN(CCN2C(=O)CC(=C3c4ccccc4-c4ccccc43)C2=O)CC1`?
PfG6PD inh: 12; A3G deaminase: 0; A3A deaminase: 0

How did O=C(Nc1ccc(C(O)(C(F)(F)F)C(F)(F)F)cc1)c1ccc(Cl)c([N+](=O)[O-])c1 do in these assays?
Cardio protect: -21; PfG6PD inh: 63*; A3G deaminase: -2; NadD inh: -8; H9c2 TAG inh: 18; A3A deaminase: -1; PfG6PD confirm: -10

What do the screens show for `COc1ccc(NCC(=O)N/N=C/C2CCCCC2)cc1`?
Cardio protect: 0; PfG6PD inh: 69*; A3G deaminase: -6; NadD inh: 6; H9c2 TAG inh: 10; A3A deaminase: 1; PfG6PD confirm: 13
